Data on 94 compounds can be found in PubChem BioAssay AID504850 (National Center for Advancing Translational Sciences (NCATS), 2011).

The whole screen tested about 2,300 compounds, of which about 1,200 (52%) were called active. Roughly 34% stayed inconclusive and do not appear here. Calls follow the shape of the dose curve; as a rule, active = well fitted inhibition curve with a large enough effect; inconclusive = small, poorly fitted or top-dose-only effect, or effect the other way; inactive = no such curve, though single readings can be large or run the other way. The set was probably picked from earlier hits. This is one part of the list.
Potency is read from the fitted curve at half-maximal effect.

This assay is described as follows: Confirmation screen for delayed death inhibitors of the malarial parasite plastid, 48 hour incubation. Also: nearly all actives have a fitted effect of over 65% in size. To be noted: P. falciparum-infected erythrocytes, luciferase growth; series mostly up to 28.7 µM. Put shortly: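 Erythrocytes infected with luciferase-expressing P. falciparum (2% hematocrit, 0.1% parasitemia) incubated with compounds 48 hours at 37 C, 5% CO2, in RPMI/Albumax. Growth inhibition scored as reduced luminescence after detection reagent.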
For the compound `COc1ccccc1-c1cc(C(=O)N/N=C/c2ccc(C)s2)c2ccccc2n1`, the Potency is 5.62 µM (active).
Turning to `O=S(=O)(c1cccs1)N1CCN(c2ccnc3cc(Cl)ccc23)CC1`, the Potency is 5.01 µM (active).
As for `Cc1ccc(-n2nnnc2Sc2nc([N+](=O)[O-])nn2C)cc1C`, the figure is 3.55 µM (active); as for `O=C(COc1cccc2ccccc12)Nc1ccc(Cl)cc1C(=O)O`, “inactive”.
Consider `COc1cc(/C=C2\COC/C(=C\c3ccc(O)c(OC)c3)C2=O)ccc1O`, for which the Potency is 6.31 µM (active).
Then `CN(CCOc1ccccc1)C(=O)C1CCC(=O)N(CCN2CCOCC2)C1` (centres undefined), with “inactive”; and `COC(=O)C1=C(C)NC2=C(C(=O)CC(c3cccs3)C2)C1c1ccsc1` (centres undefined), with 14.1 µM (active).
`COc1cccc(C(=O)NNc2c3ccccc3nc3ccccc23)c1`: the Potency was 10 µM (active).
Regarding `CN(CCCN1CCOCC1)C(=O)c1ccc2nc(Cc3cccc(Cl)c3)oc2c1`, the Potency is 14.1 µM (active).
Take `COc1cccc(/C=C2\SC(=O)N(CCC(=O)NC3CCS(=O)(=O)C3)C2=O)c1` (centres undefined): the Potency result was “inactive”.
As to `CCc1ccc(/C=N/n2c(C)cc(C)c(C#N)c2=O)cc1`, the Potency is 6.31 µM (active).
Take `Nc1cc[n+](CC(=O)c2ccc3c(c2)OCCO3)cc1`: the Potency was 7.08 µM (active).
Then `O=C(C[n+]1ccccc1)Nc1ccc(Cl)c([N+](=O)[O-])c1`, with 12.6 µM (active).
Take `COc1cccc(COC(=O)C2CC(=O)N(Cc3ccco3)C2)c1OC` (centres undefined): the Potency entry is “inactive”.
As for `COc1ccc(C(=O)/C(=C\c2ccco2)N2C=CC=CC2=C(C#N)C#N)cc1`, the figure is 15.8 µM (active); as for `C#Cc1ccc(CN2CCN(CCCc3ccccc3)C(CCO)C2)cc1` (centres undefined), 11.2 µM (active).
As for `O=S(=O)(c1ccc(OCc2ccc(Br)cc2)cc1)N1CCOCC1`, the figure is 11.2 µM (active).
Then `COc1ccc(CN2CCN(C(=O)CCC(=O)Nc3nnc(C4CCCCC4)s3)CC2)cc1F`, with 12.6 µM (active); and `N#Cc1ccc(Oc2ccc(-c3nc4ccccc4nc3-c3ccccc3)cc2)cc1C#N`, with 11.2 µM (active); and `Cc1noc(/C=C/c2nn(C)cc2Cl)c1[N+](=O)[O-]`, with 12.6 µM (active).
As for `C[C@@H]1c2cccc(O)c2C(O)=C2C(=O)[C@@]3(O)C(O)=C(C(N)=O)C(=O)[C@@H](N(C)C)[C@@H]3[C@@H](O)[C@@H]21`, the Potency was 4.47 µM (active).
As for `CCN(CC)CCNC(=O)c1ccc(NC(=O)c2ccccc2-c2ccc(C(F)(F)F)cc2)cc1`, the Potency was 12.6 µM (active).
Take `CCN(CC(=O)Nc1c(F)cccc1F)C(=O)c1ccc(S(=O)(=O)NCc2ccco2)cc1`: the Potency entry is “inactive”.
For `CC(C)(C)NC(=O)[C@H]1CN(Cc2cccnc2)CCN1C[C@@H](O)C[C@@H](Cc1ccccc1)C(=O)N[C@H]1c2ccccc2C[C@H]1O`, the Potency is 7.94 µM (active).
For `CC(=O)Nc1ccc(NC(=O)c2ccc(C3SCC(=O)N3CCc3ccccc3)cc2)cc1` (centres undefined), the Potency is 8.91 µM (active).
As for `CCOc1ccccc1C(=O)NCC(=O)NCCc1ccc(S(N)(=O)=O)cc1`, the entry is “inactive”; as for `CC1CCC/C=C/C(=O)c2c(O)cc(O)cc2CC(=O)O1` (centres undefined), 7.08 µM (active).
As for `COc1ccc(/C=C/C(=O)c2ccc(NS(=O)(=O)c3ccc(C)cc3)cc2)cc1O`, the Potency is 7.94 µM (active).
Regarding `CCC(=O)N1CCc2cc(S(=O)(=O)N3CCCCCC3)ccc21`, the Potency was 12.6 µM (active).
Then `Brc1ccc(/C=N/Nc2ncnc3c2cnn3Cc2ccccc2)cc1`, with 3.98 µM (active).
Then `CSc1ccc(CNc2cccc3ccccc23)cc1`, with “inactive”; and `O=C(/C=C/c1cccs1)Nc1sc2c(c1C(=O)O)CCCC2`, with “inactive”; and `O=C(NCc1ccccn1)Nc1cc(Cl)ccc1Cl`, with 5.01 µM (active).
As for `CCCc1c(C)c2cccc(C)c2[nH]c1=O`, the entry is “inactive”.
For `O=C(CCl)NCc1c(Cl)cccc1-n1cccc1`, the Potency was 12.6 µM (active).
As for `O=C(c1ccc(Cl)cc1)C(CN1CCCC1)c1ccccc1` (centres undefined), the figure is 10 µM (active); as for `CCCCOc1ccc(NC2=NC3(CCCC3)N=C(N)N2)cc1`, 1.41 µM (active); as for `Cc1nc(-c2ccccn2)sc1C(=O)Nc1ccc(Cl)c(Cl)c1`, “inactive”.
Then `Cc1ccc(-n2c(-c3ccc(Cl)cc3)c[n+]3c2CCC3)cc1`, with 0.355 µM (active); and `O=S(=O)(c1cnc[nH]1)N1CCN(C(c2ccc(F)cc2)c2ccc(F)cc2)CC1`, with 11.2 µM (active).
Consider `O=C(Nc1ccccc1C(F)(F)F)N1CCN(c2ccc3nnc(-c4ccc(F)cc4)n3n2)CC1`, for which the Potency was 7.08 µM (active).
`CCOC(=O)c1c(C)c(-c2ccccc2)n(CC(=O)NCCCN(CC)CC)c1C`: the Potency was 12.6 µM (active).
As for `Cc1ccc(NC(=O)COc2ccccc2C#N)cc1S(=O)(=O)N1CCCCCC1`, the figure is 14.1 µM (active); as for `COc1cccc(N2CC(C(=O)Nc3nnc(SCCC4OCCO4)s3)CC2=O)c1` (centres undefined), 12.6 µM (active).
`O=C1C(=O)c2ccccc2C(O)=C1c1cccc([N+](=O)[O-])c1`: the Potency was 12.6 µM (active).
As for `Cc1ccc(C)c(C(=O)CN2C3=NCCCN3c3ccccc32)c1`, the figure is 12.6 µM (active); as for `Cc1nn2c(Nc3ccccc3)c3c(nc2c1-c1ccccc1)CCC3`, 15.8 µM (active); as for `CCOc1ccccc1NC(=O)/C(C#N)=C/c1cccnc1`, 14.1 µM (active).
As for `COc1cccc(CN(C)Cc2cc(=O)oc3c(C)c(C)ccc23)c1`, the entry is “inactive”; as for `COc1cccc(CN2CCN(c3nc4nonc4nc3N3CCCCC3)CC2=O)c1`, 10 µM (active); as for `Cc1ccc(OCC(=O)Nn2cnnc2)c(Br)c1`, “inactive”.
Regarding `Cc1cccc(Cn2nc(C(C)(C)C)cc2C(=O)Nc2ccc(F)cc2)c1`, the Potency is 4.47 µM (active).
As for `O=c1cc(CSc2ccc(Cl)cc2)nc(-c2ccccn2)[nH]1`, the figure is 5.01 µM (active); as for `Cc1ccc(C(=O)N/C(=C\c2ccc(-c3ccc(Cl)cc3)o2)C(=O)NCCCN(C)C)cc1`, 3.98 µM (active).
For the compound `COc1ccc(/C=C2\CN(Cc3ccccc3)C/C(=C\c3ccc(OC)c(O)c3)C2=O)cc1O`, the Potency was 0.891 µM (active).
Then `O=C(O)CCc1ccc(-c2ccccc2)n1-c1ccc(C(=O)O)cc1`, with “inactive”; and `CSc1c(CC(=O)Nc2ccccc2)n(C)c2ccccc12`, with 8.91 µM (active); and `CSC1=NC(C)(C)C=C(/C=C/c2ccc(Cl)cc2Cl)N1`, with 1.78 µM (active).
`Cc1ccc(Cl)cc1N1CCN(c2cccc[n+]2C)CC1`: the Potency is 3.16 µM (active).
For the compound `COc1cc(CN2CCN(S(=O)(=O)c3ccccc3)CC2)cc(OC)c1OC`, the Potency was 3.16 µM (active).
As to `O=C(NCc1ccc2c(c1)OCO2)c1nc(S(=O)(=O)Cc2ccccc2)ncc1Cl`, the Potency entry is “inactive”.
As for `CCOc1ccc(/C=C2\SC(=S)N(C(C(=O)O)c3ccccc3)C2=O)cc1OC` (centres undefined), the entry is “inactive”; as for `Cc1ccc(-n2nnnc2SCC(=O)Nc2ccccc2-c2ccccc2)cc1C`, “inactive”.
As for `Cc1c(-c2ccccc2)nc2ccccc2c1C(=O)Nc1ccncc1`, the figure is 0.501 µM (active); as for `COc1ccc([C@@]2(C(C)C)ON(c3ccccc3C(F)(F)F)C2=O)cc1`, 1.12 µM (active); as for `Cc1c(NC(=O)CSc2nnc3c4ccccc4n(CCc4ccccc4)c3n2)c(=O)n(-c2ccccc2)n1C`, 11.2 µM (active).
Then `O=C(CC1Sc2ccccc2NC1=O)OCc1cc(=O)oc2cc(O)ccc12` (centres undefined), with 11.2 µM (active).
Consider `CC(C)Cc1ccc(C(=O)Nc2ccc(Cc3ccncc3)cc2)o1`, for which the Potency is 12.6 µM (active).
As for `COc1ccc(CNC(=O)C[C@H]2C(=O)N(C3CCCCC3)C[C@@H]2Cc2ccccc2)cc1`, the figure is 11.2 µM (active); as for `Cc1ccc(-c2nnc(SCC(=O)N/N=C/c3cccs3)n2-c2ccc(C)cc2)cc1`, 11.2 µM (active); as for `Cc1cc2nsnc2c(S(=O)(=O)N2CCN(C)CC2)c1C`, “inactive”.
Then `Nc1nc(SCC(=O)NCC2CCCO2)[nH]c(=O)c1NC(=O)c1ccc(F)c(F)c1` (centres undefined), with 12.6 µM (active).
Consider `O=C(NC(=C(Cl)Cl)S(=O)(=O)c1ccc(Cl)cc1)c1ccccc1`, for which the Potency entry is “inactive”.
Then `Cc1cc(C)c2[nH]c(C(=O)N3CCC(n4nccc4NC(=O)C4CC4)CC3)c(C)c2c1`, with 12.6 µM (active); and `O=C(COC(=O)c1ccc(O)cc1O)Nc1ccc2ccccc2c1`, with “inactive”.
As for `O=C(CSc1nc2c(sc3ccccc32)c(=O)n1-c1ccccc1)NCc1ccco1`, the figure is 11.2 µM (active).
Then `CCOC(=O)C1CCN(C(=O)C(=O)Nc2ccc3nc4n(c(=O)c3c2)CCCCC4)CC1`, with 14.1 µM (active); and `CN(Cc1ccccc1)C(=O)c1ccc(NC(=O)Cc2cccc(NC(=O)C3CCCN(C(=O)CCc4ccccc4)C3)c2)cc1` (centres undefined), with 7.08 µM (active).
On to `Cn1c(=O)oc2cc(S(=O)(=O)NCCC(=O)NCc3ccc(F)cc3)ccc21`, for which the Potency was 15.8 µM (active).
Turning to `NNC(=O)CSc1nc(-c2ccccc2)cn1-c1ccccc1`, the Potency result is “inactive”.
As for `CCOc1ccc(S(=O)(=O)N2CCOCC2)cc1NC(=O)CN1C(=O)NC(CC)(c2ccccc2)C1=O` (centres undefined), the Potency was 12.6 µM (active).
Consider `O=C(Cc1cccc2ccccc12)Nc1ccccc1C(=O)O`, for which the Potency result was “inactive”.
As for `N#CCc1ccc(C(=O)c2ccccc2F)s1`, the Potency result is “inactive”.
As for `O=c1c(Cl)cc(Cl)nn1-c1ccccc1`, the figure is 12.6 µM (active); as for `Cc1ccc(/C=C/c2ccc(N(C)C)cc2)[n+](C)c1`, 1.26 µM (active); as for `COc1ccc(Nc2nnc(-c3ccccc3)c3ccccc23)cc1C(=O)N1CCCCC1`, 7.94 µM (active).
Consider `CCOCCCNC(=O)/C(C#N)=C/c1ccc(-c2ccc(S(=O)(=O)N3CCOCC3)cc2)o1`, for which the Potency was 14.1 µM (active).
Then `C=CCNC(=O)c1onc(CSc2cc(C)ccc2C)c1C(=O)O`, with “inactive”.
As for `CCCc1ccc(C(=O)NC(=O)c2ccccc2O)cc1`, the figure is 0.501 µM (active); as for `C=CCC1(O)C(=O)N2C(=C1C(=O)OCC)c1ccc3ccccc3c1CC2(C)C` (centres undefined), 11.2 µM (active); as for `CCC(C)[C@@H](NC(=O)OC(C)(C)C)c1nnc(S(=O)(=O)Cc2cccc(C)c2)o1` (some centres undefined), 14.1 µM (active).
As for `Cc1ccc(Nc2nc(=O)c3cccnc3s2)c(Br)c1`, the Potency entry was “inactive”.
As for `Cc1[nH]c(=O)[nH]c(=O)c1S(=O)(=O)N1CCCC(C(=O)N2CCN(c3cccc(C(F)(F)F)c3)CC2)C1` (centres undefined), the figure is 12.6 µM (active); as for `Fc1cc2nc(-c3ccncc3)[nH]c2cc1F`, 10 µM (active).
